Source: PubChem
WRN inhibitor: blocks human WRN helicase; WRN helicase unwinding, fluorescent forked duplex, kinetic; AID 651768; Potency, µM (titrated, usually from 114 µM), for inactives: at the top dose activity change, negative = inhibition, actives largely listed as inhibitors; Q14191; 360,000 tested, 0.46% active; also: potency is read from the fitted curve at half-maximal effect; % is scaled to controls: 0 for no effect and ±100 for the full control effect; nearly all actives have a fitted effect of over 55% in size
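Enzyme (20 nM final) and test compound sit together 15 min at room temperature before substrate addition. Substrate is a single-forked duplex oligonucleotide (100 nM) labelled with fluorophore and quencher, with 2 mM ATP; helicase unwinding raises red fluorescence, read kinetically.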
Pol iota inh: inhibitors of human DNA polymerase iota; Q9UNA4; Pol iota fluorescent replication assay, 10 min; Potency, µM (series often up to 115 µM), for inactives: at the highest dose activity, negative = inhibition, most hits filed as inhibitors; 390,000 tested, 1% active; also: potency is read from the fitted curve at half-maximal effect
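Pol iota at 10 nM preincubated 15 min with compounds at room temperature; reaction started with fluorescent substrate, 50 nM final. Fluorescence read kinetically at 0 and 10 min; buffer-only wells as negative control.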
POLK inh: DNA polymerase kappa (human) inhibition. purified Pol kappa, fluorescent DNA synthesis assay, 10 min. Q9UBT6. Potency, µM (highest dose often 107 µM), for the others: top-dose activity, negative = inhibition, hits mostly inhibitors. 400,000 tested, 0.53% active; also: potency is read from the fitted curve at half-maximal effect; % is scaled to controls: 0 for no effect and ±100 for the full control effect
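Enzyme at 10 nM met test compounds for 15 min at room temperature. Substrate addition (50 nM final) began the reaction, which was monitored by fluorescence at 0 and 10 min.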
POLH inh: DNA polymerase eta (human) inhibition | Potency, µM (highest dose often 114 µM), for the others: top-dose activity change, negative = inhibition, usual class: inhibitors | AID 588591 | 390,000 tested, 1.2% active | recombinant Pol eta, fluorescent DNA replication assay | Q9Y253; also: potency is read from the fitted curve at half-maximal effect; % is scaled to controls: 0 for no effect and ±100 for the full control effect
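Pol eta at 10 nM preincubated with compounds 15 min at room temperature; reaction started with fluorescent substrate (50 nM final) and read kinetically at 0 and 10 min.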
POLB inh: inhibitors of human DNA polymerase beta. Potency, µM (series often up to 114 µM), for the others: at the highest dose activity change, negative = inhibition, hits mostly inhibitors. 340,000 tested, 1.3% active. P06746. Pol beta primer extension/strand displacement, fluorescence kinetic; also: potency is read from the fitted curve at half-maximal effect; % is scaled to controls: 0 for no effect and ±100 for the full control effect
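Kinetic readout of DNA synthesis with strand displacement by Pol beta. Compound and 10 nM enzyme sit 15 min at room temperature; 50 nM substrate starts the reaction, read immediately and at 10 min.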
PI5P4Ka inh: PI5P4K alpha (human) kinase inhibition; P48426; PI5P4Kalpha enzyme, ADP-Glo luminescence, 60 min; active compounds read low; max response, %; 330,000 tested, 1.2% active; active = max response of -50% or lower; inconclusive = between -30% and -50%; inactive = -30% or higher; also: value at the top dose of about 77 µM; % is scaled to controls: 0 for no effect and ±100 for the full control effect
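ADP-Glo luminescence end-point after a 60 min room-temperature kinase reaction. PI5P4Kalpha and substrate in HEPES pH 7.4 buffer with EGTA, 0.1% CHAPS and 5% DMSO; ATP at 5 microM final.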
The depositor's hits bear a star; ? = inconclusive; · = no result shown; ! = repeats disagree; [ ] = another dose, or the depositor's remark. This is a sample that favours compounds with a hit; in the whole collection about 2.8% have one here. Unless noted, calls follow the shape of the dose curve; as a rule, active = well fitted curve in the direction sought with a large enough effect; inconclusive = small, poorly fitted or top-dose-only effect, or another doubt; inactive = no such curve, though single readings can be large; an effect the other way counts as inactive or inconclusive.

SMILES	WRN inhibitor	Pol iota inh	POLK inh	POLH inh	POLB inh	PI5P4Ka inh
[Cl][In]([Cl])[Cl]	·	18µM*	3%[60.1 µM]	·	·	·
O=C(O)c1ccccc1NS(=O)(=O)c1cccc(N=Nc2c(O)[nH]c(=S)[nH]c2=O)c1	-32%	?	-18%	-11%	·	-74*
Cc1cc(C=C2C(=O)NC(=S)NC2=O)c(C)n1-c1ccc2c(c1)OCO2	?	20µM*	79µM*	20µM*	89µM*	-72*
O=c1[nH]c(=S)n(-c2ccccc2)c(O)c1/C=N/N1CCCCC1c1cccnc1 (stereo not given)	79µM*	?	6%	-23%	?	-3
COC1=C(C)C(=O)c2c(c(COC(N)=O)c3n2C[C@@H]2[C@@H]3N2C)C1=O (stereo not given in full)	·	56µM*	?	·	·	·
Cc1cc(C=C2C(=O)NC(=O)NC2=O)c(C)n1-c1ccc2c(c1)OCO2	-9%	18µM*	-15%	32µM*	-10%	?
CNC(C)C#Cc1ccc2oc3cc(C)c(C)cc3c(=O)c2c1 (stereo not given)	2%	8.9µM*	19%	-16%	·	6
CC(CN)CC(=O)O (stereo not given)	·	·	3%[19.4 µM]	·	·	·
CCOc1ccc(C=C2C(=O)NC(=S)NC2=O)cc1OCC	?	?	-12%	4%	·	?
Oc1c(C(Nc2cccnc2)c2ccccc2F)ccc2cccnc12 (stereo not given)	·	51%	0%	·	·	·
CCN(CC)c1ccc(/C=C2\C(=O)NC(=O)N(CC3CCCO3)C2=O)cc1 (stereo not given)	-35%	-3%	-10%	2%	22%	-18
O=C1/C(=C\c2ccccc2)C[C@@]2(O)[C@H]3Cc4ccc(O)c5c4[C@@]2(CCN3CC2CC2)[C@H]1O5	·	·	-3%[19.4 µM]	·	·	·
C[C@@]12CC3CC(N)(C1)C[C@@](C)(C3)C2	·	·	-7%[12 µM]	·	·	·
ClCCN(CCCl)c1ccc(C=Nc2ccc(/C=C/c3ccncc3)cc2)cc1	·	3%	-14%	·	·	·
COc1cc(/C=C/c2nc3ccccc3c(=O)n2-c2cccc(O)c2)ccc1O	?	18µM*	?	?	?	-19
O=[N+]([O-])c1ccc(N(CCO)CCO)c2c1no[n+]2[O-]	-3%[11.6 µM]	·	·	28µM*	·	?
COc1cc(NCCCn2cnc(C(=O)Nc3ccc(C)c(C)c3)n2)cc(OC)c1OC	-5%	27%	-4%	-18%	·	9
CN1C(=O)/C(=C/c2ccc(Cl)s2)C(=O)NC1=S	14µM*	?	-24%	?	4%	-80*
Cn1c(=O)oc2cc(S(=O)(=O)Nc3cccc([N+](=O)[O-])c3)ccc21	3%	100%	-11%	10%	-26%	12
CCCCn1c(NS(=O)(=O)c2ccc(C)cc2)c(C(=O)OCC)c2nc3ccccc3nc21	-24%	2.5µM*	-1%	-7%	10%	-6
CN(C)C1CSSSC1	·	·	18%[60.1 µM]	·	·	·
O=c1[nH]c(=O)n(-c2ccc(F)cc2)c(O)c1/C=C1\C=Nc2ccccc21	?	7.9µM*	?	89µM*	17%	0
O=C(O)c1ccc[nH]c1=S	-13%	?	-18%	-4%	3%	-2
COc1ccc(N2C(=O)NC(=O)/C(=C\c3cn(C)c4ccccc34)C2=O)cc1	-6%	?	2%	-12%	32%	-5
